Experimental findings from PubChem BioAssay (EPA / NIEHS) are described below.

The nature of assay [1]: ATG_PBREM_CIS: Attagene CIS-FACTORIAL HepG2 Assay for human Phenobarbital-responsive Enhancer Module (PBREM) (AID 2282955). Particulars: HepG2 PBREM cis-reporter, Attagene multiplexed transcription; actives raise or lower the signal. The method in brief:
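HepG2 cells transiently transfected with multiple cis-regulated reporter units measure endogenous transcription factor activity; 24 h compound exposure. Reporter mRNA quantified by RT-PCR, fluorescent labelling, HpaI digestion and capillary electrophoresis; bidirectional fit versus DMSO.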

The target of assay [2] is Paired box protein Pax-6 (Homo sapiens) (UniProt P26367). Nature of the assay: ATG_Pax6_CIS: Attagene CIS-FACTORIAL HepG2 Assay for human Paired Box 6 (PAX6) (AID 2282956). The conditions noted are these: HepG2 CIS-FACTORIAL PAX6 reporter transcription, RNA readout; actives raise or lower the signal. The method in brief:
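Multiplexed cis-reporter HepG2 system; 24 h treatment; reporter mRNA read by RT-PCR/CE fluorescence; bidirectional fit vs DMSO.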

Assay [3] in a line: ATG_PXRE_CIS: Attagene CIS-FACTORIAL HepG2 Assay for human Pregnane X Receptor Element (PXRE) (AID 2282957). The conditions noted are these: HepG2 Attagene CIS-FACTORIAL PXRE reporter, mRNA; actives raise or lower the signal. The method, boiled down: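 HepG2 cells transiently transfected with cis-element-driven multiplexed reporter units; after 24 h chemical exposure, reporter mRNA measured by RT-PCR, 6-FAM labelling, HpaI digestion and capillary electrophoresis. Bidirectional fitting relative to DMSO.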

Assay [4] is described as follows: ATG_PPRE_CIS: Attagene CIS-FACTORIAL HepG2 Assay for human Peroxisome Proliferator-activated Response Element (PPRE) (AID 2282958). Particulars: HepG2 PPRE cis-element reporter, Attagene transcription factor profiling; actives raise or lower the signal. The method in brief: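 HepG2 cells are transiently transfected with multiplexed cis-promoter reporter units to report endogenous PPAR activity. After 24 h dosing, reporter mRNA is read by RT-PCR and capillary electrophoresis. Fitting is bidirectional against DMSO.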

A short description of assay [5]: ATG_RORE_CIS: Attagene CIS-FACTORIAL HepG2 Assay for human RAR-related Orphan Receptor Element (RORE) (AID 2282959). Particulars: HepG2 Attagene cis-factorial RORE reporter, mRNA; actives raise or lower the signal. The method in brief:
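HepG2 cells carrying transiently transfected cis-regulated reporter units; RORE-driven reporter mRNA quantified 24 h post-dosing by RT-PCR, 6-FAM primer extension, HpaI digestion and capillary electrophoresis. Bidirectional fit versus DMSO.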

Assay [6] in a line: ATG_Sox_CIS: Attagene CIS-FACTORIAL HepG2 Assay for human SRY-box transcription factor (SOX) (AID 2282960). The conditions noted are these: HepG2 Attagene cis-factorial SOX reporter, mRNA; actives raise or lower the signal. The method in brief: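 HepG2 cells transiently transfected with multiple cis-regulated reporter units, then dosed for 24 h. Reporter mRNA quantified by RT-PCR, fluorescent labelling, HpaI digestion and capillary electrophoresis; bidirectional fit versus DMSO.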

The target of assay [7] is Transcription factor Sp1 (Homo sapiens) (UniProt P08047). Nature of the assay: ATG_Sp1_CIS: Attagene CIS-FACTORIAL HepG2 Assay for human Specificity Protein 1 (Sp1) (AID 2282961). Particulars: HepG2 Sp1 cis-reporter transcription, actives raise or lower the signal. The method, boiled down:
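HepG2 cells transiently transfected with multiplexed cis-regulated reporter constructs, chemical exposure 24 h. Reporter mRNA quantified by RT-PCR with capillary electrophoresis; bidirectional fit relative to DMSO.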

Assay [8] is described as follows: ATG_SREBP_CIS: Attagene CIS-FACTORIAL HepG2 Assay for human Sterol Regulatory Element Binding (SREBP) (AID 2282962). The conditions noted are these: HepG2 Attagene cis-factorial SREBP reporter, mRNA; actives raise or lower the signal. The method in brief: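 mRNA induction of transfected cis-promoter reporters in HepG2 cells, 24 h post-dose. Detection: RT-PCR with 6-FAM-labelled products, HpaI digest, capillary electrophoresis. DMSO served as negative control and baseline.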

Assay [9] deals with Signal transducer and activator of transcription 3 (Homo sapiens) (UniProt P40763). Nature of the assay: ATG_STAT3_CIS: Attagene CIS-FACTORIAL HepG2 Assay for human Signal Transducer and Activator of Transcription 3 (STAT3) (AID 2282963). Particulars: HepG2, Attagene cis-factorial STAT3 reporter transcription; actives raise or lower the signal. The method in brief:
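Transcript-level reporter assay. HepG2 transient MRTU transfection, 24 h exposure, fluorescence detection after RT-PCR and CE; DMSO baseline.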

Assay [10] can be described thus: ATG_TA_CIS: Attagene CIS-FACTORIAL HepG2 Assay for human TA Basal Promoter (AID 2282964). The conditions noted are these: HepG2 Attagene CIS-factorial TA basal promoter reporter; actives raise or lower the signal. The method in brief: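 HepG2 cells transiently transfected with multiple reporter units under cis promoter elements, reporting endogenous transcription factor activity; this endpoint tracks the TA basal promoter as background control. Reporter mRNA after 24 h dosing measured by RT-PCR/capillary electrophoresis; bidirectional fits versus DMSO.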

The AC50 is the concentration at which the activity in the assay is half-maximal.

“And” between values parts separate entries of the source, which are not always exact repeats. Identical values can stand only once. Some compounds were tested as several samples or in several runs, with calls that do not always agree. The source made the active and inactive calls. Rule for the calls: active = hit-call score of the fitted dose curve at least 0.9, where 1 is the maximum; inactive = score below 0.9.

Chain of Paired box protein Pax-6 (Homo sapiens) (P26367 whole entry, looked up): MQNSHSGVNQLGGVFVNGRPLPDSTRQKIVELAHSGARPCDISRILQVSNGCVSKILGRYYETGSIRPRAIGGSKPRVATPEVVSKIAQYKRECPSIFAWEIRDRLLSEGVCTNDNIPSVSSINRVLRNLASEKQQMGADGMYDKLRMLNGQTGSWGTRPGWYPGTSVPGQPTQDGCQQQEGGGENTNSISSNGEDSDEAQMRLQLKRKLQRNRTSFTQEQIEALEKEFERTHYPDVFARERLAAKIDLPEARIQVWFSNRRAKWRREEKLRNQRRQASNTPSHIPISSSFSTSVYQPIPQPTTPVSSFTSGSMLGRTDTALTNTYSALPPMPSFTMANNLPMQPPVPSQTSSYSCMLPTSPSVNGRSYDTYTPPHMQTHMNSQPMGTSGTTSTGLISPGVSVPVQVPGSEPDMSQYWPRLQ
Chain of Transcription factor Sp1 (Homo sapiens) (P08047 whole entry, looked up): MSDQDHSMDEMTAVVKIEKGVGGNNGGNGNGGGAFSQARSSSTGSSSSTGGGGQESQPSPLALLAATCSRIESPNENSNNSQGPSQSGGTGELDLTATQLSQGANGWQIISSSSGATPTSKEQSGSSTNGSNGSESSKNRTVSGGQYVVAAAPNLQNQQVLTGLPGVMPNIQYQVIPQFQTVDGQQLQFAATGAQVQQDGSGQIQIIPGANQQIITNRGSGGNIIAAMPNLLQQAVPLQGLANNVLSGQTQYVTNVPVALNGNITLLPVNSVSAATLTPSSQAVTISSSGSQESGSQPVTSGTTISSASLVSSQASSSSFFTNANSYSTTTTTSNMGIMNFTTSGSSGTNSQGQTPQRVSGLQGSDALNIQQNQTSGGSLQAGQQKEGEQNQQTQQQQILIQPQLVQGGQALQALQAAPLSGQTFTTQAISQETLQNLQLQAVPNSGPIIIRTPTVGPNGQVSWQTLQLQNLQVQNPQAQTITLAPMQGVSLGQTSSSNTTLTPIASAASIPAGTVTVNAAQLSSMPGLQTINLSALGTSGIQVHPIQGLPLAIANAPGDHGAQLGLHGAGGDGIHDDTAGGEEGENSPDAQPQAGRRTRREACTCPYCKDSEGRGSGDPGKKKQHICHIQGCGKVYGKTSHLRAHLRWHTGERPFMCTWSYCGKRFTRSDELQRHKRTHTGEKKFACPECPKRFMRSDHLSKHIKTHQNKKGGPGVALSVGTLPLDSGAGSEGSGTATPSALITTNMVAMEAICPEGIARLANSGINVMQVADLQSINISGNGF
Chain of Signal transducer and activator of transcription 3 (Homo sapiens) (P40763 whole entry, looked up): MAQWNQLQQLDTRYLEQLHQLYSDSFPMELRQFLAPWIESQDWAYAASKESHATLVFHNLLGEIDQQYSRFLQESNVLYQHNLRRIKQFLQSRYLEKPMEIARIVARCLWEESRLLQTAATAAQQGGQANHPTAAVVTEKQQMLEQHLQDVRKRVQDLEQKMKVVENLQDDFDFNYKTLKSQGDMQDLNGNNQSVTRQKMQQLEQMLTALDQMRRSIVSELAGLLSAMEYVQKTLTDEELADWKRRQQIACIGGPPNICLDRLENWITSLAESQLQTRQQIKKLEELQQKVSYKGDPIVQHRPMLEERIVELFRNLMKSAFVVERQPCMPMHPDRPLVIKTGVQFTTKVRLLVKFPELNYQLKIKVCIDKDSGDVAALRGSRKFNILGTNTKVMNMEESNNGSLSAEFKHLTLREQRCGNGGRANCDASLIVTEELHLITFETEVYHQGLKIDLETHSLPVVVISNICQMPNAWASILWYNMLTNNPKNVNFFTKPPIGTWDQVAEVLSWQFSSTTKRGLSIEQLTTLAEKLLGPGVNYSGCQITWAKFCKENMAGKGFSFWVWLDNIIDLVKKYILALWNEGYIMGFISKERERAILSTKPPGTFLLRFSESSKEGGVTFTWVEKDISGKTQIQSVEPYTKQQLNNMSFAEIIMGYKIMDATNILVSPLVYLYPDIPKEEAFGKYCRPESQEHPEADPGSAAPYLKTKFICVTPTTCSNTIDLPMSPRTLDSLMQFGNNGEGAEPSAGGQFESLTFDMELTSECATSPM

As to `Nc1ccc(Cl)cc1`, the outcome in assay [1], in assay [2], in [3], in assay [4], in assay [5] and in assay [6] was inactive. Besides, the outcome in [7], in [8], in [9] and in [10] was inactive.
In the case of `O=C(O)C(F)(OC(F)(F)C(F)(F)C(F)(F)F)C(F)(F)F` (stereo unspecified), the result in assay [1], in assay [2], in [3], in assay [4], in assay [6] and in assay [7] was inactive. Further, the compound was classed as inactive in assay [8], in [9] and in assay [10]. In addition, the AC50 in assay [4] was 74.8 µM (active).
As to `CCOS(=O)(=O)OCC`, the outcome in assay [1], in assay [2], in [3], in [4], in assay [5] and in [6] was inactive. Further, the compound was called inactive in assay [7], in [8], in assay [9] and in [10].
Take `CC(C)(C)OOC(C)(C)C`: the result in assay [1], in assay [2], in assay [3], in assay [4], in [5] and in [6] was inactive. The result in assay [7], in [8], in assay [9] and in assay [10] was inactive.
Turning to `Clc1ccc(Oc2ccccc2)cc1`, the result in assay [1], in assay [2], in [3], in assay [4], in assay [5] and in [6] was inactive. Also, the result in [7], in assay [8], in [9] and in [10] was inactive.
Consider `CCOP(=S)(S)OCC`, for which the outcome in [1], in [2], in assay [4], in assay [5], in assay [6] and in assay [7] was inactive. The compound was called inactive in assay [8], in assay [9] and in [10]. For the same compound, in assay [3], the half-maximal activity concentration (AC50) is 57.5 µM (active).
Take `O=[N+]([O-])c1cc(Cl)ccc1Cl`: the result in [1], in assay [2], in assay [4], in [5], in [6] and in assay [7] was inactive. Further, the compound was classed as inactive in assay [8], in [9] and in assay [10]. The AC50 in assay [3] was 56.2 µM (active).
In the case of `CCCCN(CC)C(=O)SCCC`, the result in assay [1], in [2], in [4], in assay [5], in assay [6] and in [7] was inactive. In addition, the compound was classed as inactive in assay [8], in assay [9] and in assay [10]. Besides, the concentration at half-maximal activity (AC50) in assay [3] was 25.9 µM (active).
Consider `CCCCN(CCCC)SN(C)C(=O)Oc1cccc2c1OC(C)(C)C2`, for which the result in assay [1], in assay [2], in assay [4], in assay [5], in assay [6] and in assay [7] was inactive. For the same compound, the outcome in assay [8], in assay [9] and in assay [10] was inactive. Further, in assay [3], the AC50 was 8.93 µM (active).
For the compound `CCCN(CCC)c1c([N+](=O)[O-])cc(C(C)C)cc1[N+](=O)[O-]`, the outcome in assay [1], in [2], in assay [4], in assay [5], in assay [6] and in assay [7] was inactive. Further, the result in assay [8], in assay [9] and in [10] was inactive. For the same compound, the half-maximal activity concentration (AC50) in assay [3] was 1.08 µM (active).
As for `CC(=O)c1ccc(-c2ccccc2)cc1`, the outcome in assay [1], in [2], in assay [4], in assay [5], in assay [6] and in assay [7] was inactive. For the same compound, the compound was called inactive in assay [8], in assay [9] and in [10]. Also, the concentration at half-maximal activity (AC50) in [3] is 27.2 µM (active).
As to `CC(Cl)CN(C)C` (stereo unspecified), the outcome in assay [1], in [2], in assay [3], in assay [4], in assay [5] and in [6] was inactive. Further, the result in assay [7], in [8], in assay [9] and in [10] was inactive.
For the compound `O=P1(N(CCCl)CCCl)NCCCO1` (stereo unspecified), the outcome in assay [1], in assay [2], in assay [3], in [4], in [5] and in [6] was inactive. Besides, the outcome in [7], in assay [8], in assay [9] and in assay [10] was inactive.
As to `Cc1ccc(C(=O)Cl)cc1`, the outcome in [1], in [2], in assay [3], in assay [4], in [5] and in assay [6] was inactive. For the same compound, the call in [7], in assay [8], in [9] and in assay [10] was inactive.
With `CC(O)C#N` (stereo unspecified), the outcome in assay [1], in [2], in [3], in [4], in [5] and in assay [6] was inactive. Besides, the outcome in assay [7], in [8], in assay [9] and in assay [10] was inactive.
As to `C=C(C)C(=O)OCC1CO1` (stereo unspecified), the outcome in assay [1], in assay [2], in [3], in [4], in assay [5] and in assay [6] was inactive. For the same compound, the outcome in assay [7], in assay [8], in assay [9] and in [10] was inactive.
For `CCCCC(CC)COP(=O)(Oc1ccccc1)Oc1ccccc1` (stereo unspecified), the outcome in assay [1], in assay [5], in assay [6] and in [9] was inactive. In addition, the AC50 was 100 µM (active) in assay [2]; 0.516 µM (active) in [3]; 37.7 µM (active) in [4]; 126 µM (active) in assay [7]; 35.4 µM (active) in assay [8]; 55.3 µM (active) in [10].
Turning to `FC(F)(F)c1ccc(Cl)cc1`, the result in [1], in [2], in assay [3], in assay [4], in assay [5] and in [6] was inactive. For the same compound, the result in [7], in assay [8], in assay [9] and in assay [10] was inactive.
Consider `Nc1cc2c3c(c1)C(c1ccccc1)=N[C@@H](NC(=O)c1cccnc1)C(=O)N3CC2`, for which the concentration at half-maximal activity (AC50) in assay [1] was 41.9 µM (active); in assay [3], 26.5 µM (active); in assay [5] it was 17.5 µM (active); in assay [8], 66.8 µM (active). Further, the result in assay [2], in assay [4], in [6], in assay [7], in assay [9] and in [10] was inactive.
For `CNC(=O)Oc1ccc(N(C)C)c(C)c1`, the outcome in assay [1], in [2], in assay [4], in [5], in assay [6] and in assay [7] was inactive. Further, the compound was called inactive in assay [8], in [9] and in [10]. Besides, in assay [3], the AC50 was 38.3 µM (active).
Regarding `COC(=O)C(F)(F)C(F)(F)OC(F)(C(F)(F)F)C(F)(F)OC(F)=C(F)F` (stereo unspecified), the result in assay [1], in [2], in assay [5], in assay [6], in [7] and in [8] was inactive. The compound was classed as inactive in assay [9] and in assay [10]. For the same compound, the AC50 was 4.84 µM (active) and 15.2 µM (active) and 5.55 µM (active) in assay [3]; 160 nM (active) and 436 nM (active) and 230 nM (active) in [4]; 0.451 µM (active) in [5].
Take `OCC(F)(F)OC(F)(F)C(F)(F)OC(F)(F)CO`: the result in assay [1], in assay [2], in assay [4], in [5], in assay [6] and in [7] was inactive. In addition, the compound was classed as inactive in assay [8], in [9] and in assay [10]. Besides, the AC50 in assay [3] was 74.8 µM (active).
On to `CCC1(c2ccccc2)C(=O)N=C(O)NC1=O` (stereo unspecified), for which the outcome in assay [1], in assay [2], in [4], in assay [5], in [6] and in [7] was inactive. Further, the compound was called inactive in assay [8], in assay [9] and in assay [10]. For the same compound, in assay [3], the concentration at half-maximal activity (AC50) was 100 µM (active).
In the case of `Cc1ccc([N+](=O)[O-])cc1C`, the outcome in assay [1], in [2], in [3], in assay [4], in assay [5] and in [6] was inactive. Also, the compound was classed as inactive in assay [7], in [8], in [9] and in assay [10].
